Test results published in PubChem BioAssay (NCI).
About 83,000 compounds went through this panel and 20% of them were active in at least one assay; those are over-represented in the sample as a whole.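 Activity criterion: percent growth below 10, measured after cells in 96-well plates were exposed to a single compound concentration for 48 hours.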 Unmarked numbers belong to inactive results. Active and inactive are the calls of the source.

System: RPMI-8226 leukemia
Experiment: NCI-60 one-dose screen, 48 h (100 = growth as untreated, 0 = no growth, -100 = all killed)
Settings: 10 µM
Method: Growth inhibition of the RPMI-8226 human tumor cell line is measured as a screen for anti-cancer activity. Cells are grown in 96 well plates and exposed to the test compound for 48 hours. Compounds are tested at a single concentration, which is 10^-5 M for most compounds. The reported endpoint is percent growth (GI% or GIPRCNT), where numbers from 0 - 100% represent growth inhibition, and numbers from -100% - 0 represent cell death. For example, a value of 40 represents 60% growth inhibition. A value of 0 means no net growth occurred over the course of the experiment. A value of -40 indicates 40% of cells at the beginning of the experiment died by the end of the experiment. A value of -100 means all cells are dead at the end of the experiment.
NCI-60 Human Tumor Cell Lines Screen was performed using the standard one-dose NCI protocol, which is described in more detail at https://dtp.cancer.gov/discovery_development/nci-60/default.htm.
Compounds with GIPRCNT values below 10 were considered active. Activity score was based on GIPRCNT using the following formula: […]
Score is 0 for GIPRCNT values of 100 or above, 50 for GIPRCNT values of 0, and 100 for GIPRCNT values of -100.

SMILES | growth
Cc1nc2cc(Nc3nc(Cl)nc(Nc4ccc(F)cc4)n3)ccc2n1Cc1ccccc1 | 15.3%
O=C1NC(=O)C2(CCCC2C(=O)O)N1 (stereo not given) | 103%
O=C1NC(=S)S/C1=C\c1cccc([N+](=O)[O-])c1 | 62.8%
O=C(N/N=C/c1ccc2c(c1)OCO2)c1cnn2c1NC(c1ccccc1)C2 (stereo not given) | 76.4%
CC(=O)N(CC(O)CO)c1c(I)c(C(=O)NCCO)c(I)c(C(=O)NCC(O)CO)c1I (stereo not given) | 102%
Cc1nn2c(-c3nc4ccc(Cl)cc4[nH]3)c(-c3ccc(F)cc3)nc2s1 | 77.6%
Cc1nc(NC(=O)COc2cccc(/C=C3\COc4ccccc4C3=O)c2)sc1C | -74.2% (active)
Cc1c(NCC(=O)Nc2nc3ccccc3[nH]2)c(=O)n(-c2ccccc2)n1C | 96.7%
COc1ccc(-c2nc3sc(C)cn3c2/C=C/C(=O)c2cc(OC)c(OC)c(OC)c2)cc1 | 31.5%
COc1ccc(-c2c3c(N)c4c(nc3nc3c2c(C)nn3-c2ccccc2)CCCCC4)cc1 | -4.18% (active)
CN1CCc2c(c3ccccc3c3ccccc23)C1 | 50.8%
COc1cccc(Nc2nc(NCCO)c3ccccc3n2)c1 | 13.7%
O=C(c1ccccc1)C(Br)C(Br)c1cccc([N+](=O)[O-])c1 (stereo not given) | -19.4% (active)
CN(C)C(=S)SCN1C(=O)c2ccc([N+](=O)[O-])cc2S1(=O)=O | 116%
COc1ccc(/C=C2\CN(Cc3cn(CCCNc4ccnc5cc(Cl)ccc45)nn3)C/C(=C\c3ccc(OC)cc3)C2=O)cc1 | 18%
Cc1ccc(S(=O)(=O)N2CCc3ccc(O)c4c3C2CCc2ccccc2-4)cc1 (stereo not given) | 95.8%
O=C1C(Cl)=C(NCCCN2CCOCC2)C(=O)c2ccccc21 | 78.3%
COc1ccc(-n2ncc3c2ccc2cc(S(=O)(=O)c4ccccc4)c(=O)n(C)c23)cc1 | 85.4%
Cc1ccc(S(=O)(=O)N(c2ccc(Cl)cc2)c2ccc(Br)cc2C(=O)O)cc1 | 108%
Cc1cc(=O)c2c(C)ccc(C)c2[nH]1 | 105%

SMILES | growth
COc1nc2c(cc1S(=O)(=O)c1ccccc1)CCc1c-2cnn1-c1ccccc1 | 62.6%
C[C@@H](Oc1cc(-c2cnn(C3CC4(CCCNC4)C3)c2)cnc1N)c1c(Cl)ccc(F)c1Cl (stereo not given in full) | -0.0926% (active)
COc1cc(/C=C/C(=O)CC(=O)/C=C/c2cc(Br)c(OC)c(OC)c2)cc(Br)c1OC | 116%
OB(O)c1ccccc1 | 102%
Cc1nc2nc(C(F)(F)F)[nH]c2nc1C | 92.1%
CCOC(=O)C1=C(C)N2C(=NC3=C(CCCC/C3=C\c3cc(OC)c(OC)c(OC)c3)C2c2cc(OC)c(OC)c(OC)c2)S1 (stereo not given) | 32.7%
COc1cccc(-c2ccc3c(c2)C2CCN(Cc4ccccc4)C3C2)c1 (stereo not given) | 59.4%
COc1cc(C2CC(=O)Nc3c2ccc2ccccc32)cc(Br)c1OC (stereo not given) | -13.1% (active)
O=c1nc(NO)[nH]c(=O)n1Cc1ccc(F)cc1 | 105%
O=C1/C(=C/c2ccc([N+](=O)[O-])cc2)Oc2ccc(O)cc21 | 34%
COC1(OC)C2(Cl)C=C(c3ccccc3)C1(Cl)C(Cl)=C2Cl (stereo not given) | 92.4%
Cc1ccc2c(N/N=C\c3ccco3)cc(C)nc2n1 | 64.7%
COC(=O)c1c2c(c(C)[n+]([O-])c1C)C(=O)C=C(NCc1ccc(F)c(Cl)c1)C2=O | -32.7% (active)
O=C(N/N=C/c1ccc(F)cc1)c1[nH]c2ccc(I)cc2c1-c1ccccc1 | 22%
O=S(=O)(Nc1ncccn1)c1ccc(Nc2ccc3nnc(-c4ccncc4)n3n2)cc1 | 109%
CC(C)(C)[Si](C)(C)OC1[C@@H](COC(N)=O)O[C@@H](n2cnc3c(N)ncnc32)[C@H]1O[Si](C)(C)C(C)(C)C (stereo not given in full) | 21.6%
COc1cc(CNCCCN2C(=O)c3ccc4c5c(ccc(c35)C2=O)C(=O)N(CCCNCc2cc(OC)c(OC)c(OC)c2)C4=O)cc(OC)c1OC | -18.5% (active)
CCN1C(=O)C2(Nc3ccccc3S2)c2cc(C)ccc21 (stereo not given) | 92.9%
Cc1cccc2c(=O)c3c(sc12)c(NCCCN)nc1ccccc13 | -29.9% (active)
CCCCCCCCCCCCCCNc1nc(CO)ncc1-c1ccc(C(F)(F)F)cc1 | 93.9%
